# Screening data as filed in PubChem.
# The full list was thinned out, with hits kept by preference.
# CD40 NFkB inh: CD40 pathway inhibition in BL2 cells; inhibition, % at 10 µM; BL2 NF-kB luciferase reporter, CD40L-induced, 4 h; AID 1053188; actives 0.94% (n = 83,000);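 active = mean inhibition of at least 50% with a set share of replicates also reaching that level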
# A number is an active result; i = inactive; [ ] = remark or other dose.
SMILES,CD40 NFkB inh
C[C@@H]1CN([C@H](C)CO)C(=O)c2ccccc2-c2ccccc2CO[C@@H]1CN(C)Cc1ccccc1C(F)(F)F,82.6[25 µM]
Cc1ccc(S(=O)(=O)N2CCC(N3CCC(C)CC3)CC2)cc1,i
CC(C)NC(=O)N1C[C@@H]2[C@H](c3ccccc31)[C@H](CO)N2C(=O)Nc1ccc(F)cc1,i
OCCNCCCCOc1ccc(F)cc1,i
CN1C(=O)c2cc(NC(=O)C3CCOCC3)ccc2OC[C@H]2O[C@@H](CC(=O)NCC3CC3)CC[C@@H]21,i
O=C(Nc1ccc2c(c1)[C@@H]1C[C@H](CC(=O)N3CCCCC3)O[C@H](CO)[C@@H]1O2)NC1CCCCC1,i
O=C(C[C@H]1CC[C@@H]2[C@H](COC[C@H](O)CN2Cc2ccc(F)cc2)O1)NCCc1ccccc1,i
Cc1nc(-c2ccc(F)cc2)c(CC(=O)N(C)CC(=O)Nc2cccc(F)c2)s1,54
C[C@@H]1CCCCO[C@@H](CN(C)Cc2ccc(C(F)(F)F)cc2)[C@H](C)CN([C@H](C)CO)C(=O)c2cc(NC(=O)Nc3cccc4ccccc34)ccc2O1,i
Cn1ncc(Br)c1C(=O)O,i
COCC#Cc1ccc([C@@H]2[C@@H](C#N)N(C(=O)NC3CCCCC3)[C@@H]2CO)cc1,i
CCOc1ccc(S(=O)(=O)N2CCCC(C(=O)NCc3ccccn3)C2)cc1Cl (stereo unspecified),i
CCCNC(=O)NC[C@@H]1[C@@H](c2ccc(C3=CCCC3)cc2)[C@H](CO)N1C(C)=O,i
COc1cccc(NC(=O)N[C@@H]2CC[C@@H](CC(=O)N3CCN(C)CC3)O[C@@H]2CO)c1,i
COc1ccc2c3c(n(C)c2c1)[C@H](CO)N(C(=O)Nc1ccc(F)cc1)CC31CN(C(=O)Cc2ccncc2)C1,i
C[C@H](CO)N1C[C@H](C)[C@@H](CN(C)C(=O)Nc2ccc3c(c2)OCO3)OCc2ccccc2-c2ccccc2C1=O,i
Nc1ncnc(Sc2ncccn2)c1[N+](=O)[O-],84
CCC(=O)NC(c1ccccc1OC)c1ccc2cccnc2c1O (stereo unspecified),87.7
C[C@H]1CN([C@@H](C)CO)C(=O)c2c(c3ccccc3n2C)-c2ccccc2CO[C@H]1CN(C)Cc1ccc(C(F)(F)F)cc1,i
COc1ccccc1OCC(=O)N1CCN(c2ccccc2OC)CC1,i
CCC(=O)N1[C@H](C#N)[C@H](c2ccccc2-c2ccccc2)[C@@H]1CO,i
CC(C)N1C(=O)/C(=C\c2nc3ccccc3c(=O)[nH]2)c2ccccc21,33
COc1ccc2c3c([nH]c2c1)[C@@H](CO)N(C(=O)Nc1ccc(F)cc1)CC31CCN(C(=O)Cc2ccncc2)CC1,i
Cc1ccc2nc(C(F)(F)F)c(C#N)c(N)c2c1,108
CC(=O)Nc1cccc2c1O[C@H](CN(C)S(C)(=O)=O)[C@H](C)CN(C)C2=O,i
SMILES,CD40 NFkB inh
CC(=O)N(C)C[C@H]1Oc2c(NS(C)(=O)=O)cccc2C(=O)N(C)C[C@@H]1C,i
CC(=NNC(=S)N1CC2CCC(CC2)C1)c1cccc(C)n1,i
COc1ccc2c3c([nH]c2c1)[C@@H](CO)N(C)CC31CCN(C(=O)c2ccccc2F)CC1,i
Cc1cc(NC(c2cccnc2)c2ccc3cccnc3c2O)no1 (stereo unspecified),i
O=C(NCc1ccccn1)C1CCN(S(=O)(=O)c2ccccc2)CC1,i
CS(=O)c1ccccc1O (stereo unspecified),i
CC(C)NC(=O)Nc1ccc2c(c1)C(=O)N([C@@H](C)CO)C[C@H](C)[C@H](CN(C)C(=O)C1CCCCC1)OCCCC[C@@H](C)O2,i
COc1ccccc1N1C(=O)C2CC(C)=C(C)CC2C1=O (stereo unspecified),i
C[C@H]1CN(C)C(=O)c2cc(N(C)C)ccc2O[C@@H]1CN(C)S(C)(=O)=O,i
O=C(CNC(=O)c1ccc(Br)cc1)N/N=C/c1ccc[nH]1,i
Cc1ccc2nc(N(CCCN(C)C)C(=O)CS(=O)(=O)c3ccccc3)sc2c1,i
Nc1c(S(=O)(=O)c2ccccc2)c2nc3ccccc3nc2n1CCN1CCOCC1,i
C[C@@H]1CN([C@@H](C)CO)C(=O)c2ccccc2-c2ccccc2CO[C@@H]1CN(C)Cc1ccccc1C(F)(F)F,53.3[25 µM]
O=S(=O)(CCSc1ccccn1)c1nc2ccccc2s1,59
CCCCn1c(NC(C)=O)c(C#N)c2nc3ccccc3nc21,i
C[C@H]1CN([C@@H](C)CO)C(=O)c2c(c3ccccc3n2C)-c2ccccc2CO[C@H]1CN(C)Cc1cccc(F)c1,i
O=C(Oc1ccccc1C(=O)Oc1ccccc1)c1cccnc1,i
C[C@H](CO)N1C[C@H](C)[C@H](CN(C)S(=O)(=O)c2ccc(Oc3ccccc3)cc2)OCc2cnnn2CCCC1=O,i
COc1ccc2c3c(n(C)c2c1)[C@@H](CO)N(C(=O)c1ccc(F)cc1)CC31CN(C(=O)Nc2ccc(F)cc2)C1,i
Cc1nc(-c2ccc(F)cc2)c(CC(=O)N(C)CC(=O)Nc2ccc(Br)cc2C)s1,92
CC(C)Cc1ccc(C(C)/C=C2/CCC(CN3CCCCC3)C2=O)cc1 (stereo unspecified),66
Cc1ccc(/C=C/c2nc3ccccc3s2)s1,75
N#Cc1ccc(-c2ccc3c(c2)[C@@H]2[C@@H](CCN2C(=O)C2CC2)[C@@H](CO)N3)cc1,i
CCCC(=O)NC1=C(Cl)C(=O)c2ccccc2C1=O,107
OCCOCCN1CCN(C2=Nc3ccccc3Sc3ccccc32)CC1,i
SMILES,CD40 NFkB inh
Cc1ccc(S(=O)(=O)N2[C@@H]3CNC[C@H]2C3c2ccc(-c3cccc(C)c3)cc2)cc1 (stereo partly specified),i
CNC[C@@H]1OCCCC[C@H](C)Oc2ccc(NC(=O)Nc3ccc(OC)cc3)cc2C(=O)N([C@H](C)CO)C[C@H]1C,i
O=C(NC1CCCC1)N1CC(=O)N2[C@H](CO)[C@@H](c3ccc(-c4cccc(F)c4)cc3)[C@H]2C1,i
O=C(C[C@@H]1CC[C@H](NC(=O)c2cccnc2)[C@H](CO)O1)NCc1ccc(Cl)c(Cl)c1,i
c1ccc2nc(-c3nc4ccccc4o3)ccc2c1,81.8
COc1ccc(CNC(=O)N(C)C[C@@H]2OCc3ccccc3-c3ccccc3C(=O)N([C@H](C)CO)C[C@H]2C)cc1,i
CCOC(=O)COc1ccc2nsnc2c1Cl,i
O=C1NCCOCn2nncc2CC[C@H]1Cc1cccc(Cl)c1,i
CN1c2ccc(C#Cc3cccnc3)cc2[C@H]2[C@H](CCN2C(=O)C2CCCC2)[C@@H]1CO,i
O=C(O)c1ccccc1O,i
C[C@@H]1CN([C@H](C)CO)C(=O)c2ccccc2-c2ccccc2CO[C@@H]1CN(C)Cc1ccccc1,i
CC1(C)CC1C(=O)N/C(=C\CCCCSCC(N)C(=O)O)C(=O)O (stereo unspecified),i
CC(=O)N1[C@@H]2CN(S(C)(=O)=O)C[C@H]1C2c1ccccc1 (stereo partly specified),i
COc1ccc(C(=O)N2C[C@H]3[C@@H](c4ccccc42)[C@H](CO)N3Cc2ccccc2Cl)cc1,i
O=C1CCCCn2cc(nn2)COC[C@@H](c2ccccc2)N1,i
O=S(c1ccccc1O)S(=O)c1ccccc1O (stereo unspecified),82
CC(C)NC(=O)N1[C@H](CO)[C@@H](c2ccccc2)C12CN(Cc1cc(F)cc(F)c1)C2,i
N#C[C@H]1[C@H](c2ccc(C#Cc3ccccc3F)cc2)[C@H](CO)N1C(=O)c1cccnc1,i
